# Data as given in ChEMBL document CHEMBL4296182, “CO-ADD screening of NIH NCI Diversity Set V”.
# For part of these data: Measured potencies and affinities stand elsewhere.
# Columns and labels:
# Staphylococcus aureus = assay: Antibacterial activity against Staphylococcus aureus MRSA ATCC 43300 (CO-ADD:GP_020); MIC in CAMBH media using NBS plates, by Resazurin F(560/590); assay type: functional; conditions: Concentration 20 uM, ASSAY_TEST Inhibition of Bacterial Growth, detection method Resazurin, Fluorescence (ex560/em590), MEDIA CAMHB, plate type 384well, CORNING #3640, time 18 hr
# Acinetobacter baumannii = assay: Antibacterial activity against Acinetobacter baumannii ATCC 19606 (CO-ADD:GN_034); MIC in CAMBH media using NBS plates, by Resazurin F(560/590); assay type: functional; conditions: Concentration 20 uM, ASSAY_TEST Inhibition of Bacterial Growth, detection method Resazurin, Fluorescence (ex560/em590), MEDIA CAMHB, plate type 384well, CORNING #3640, time 18 hr
# Escherichia coli = assay: Antibacterial activity against Escherichia coli ATCC 25922 (CO-ADD:GN_001); MIC in CAMBH media using NBS plates, by Resazurin F(560/590); assay type: functional; conditions: Concentration 20 uM, ASSAY_TEST Inhibition of Bacterial Growth, detection method Resazurin, Fluorescence (ex560/em590), MEDIA CAMHB, plate type 384well, CORNING #3640, time 18 hr
# Klebsiella pneumoniae = conditions: Concentration 20 uM; ASSAY_TEST Inhibition of Bacterial Growth; detection method Absorption (OD600); MEDIA CAMHB; plate type 384well; NBS; CORNING #3640; time 18 hr
# Candida albicans = conditions: 20 µM
# Cryptococcus neoformans = conditions: Concentration 20 uM; ASSAY_TEST Inhibition of Fungal Growth; detection method Resazurin; Absorption (OD600-OD570); plate type 384well; NBS; CORNING #3640
SMILES,Inhibition (Staphylococcus aureus) [%],Inhibition (Acinetobacter baumannii) [%],Inhibition (Escherichia coli) [%],Inhibition (Klebsiella pneumoniae) [%],Inhibition (Candida albicans) [%],Inhibition (Cryptococcus neoformans) [%]
CCOC(=O)Cc1cc(=O)[nH]n(-c2ccccc2)c1=O,5.46,4.69,13.24,12.15,4.43,-10.57
CCC(CO)Nc1nc2ccc(Cl)cc2c2ccccc12 (configuration not stated),32.89,5.43,4.69,20.8,4.64,-2
Cc1ccn(C)c(=N)c1,5.26,-6.78,8.42,11.41,2.59,-0.88
CCn1c(=O)n(C)c2c(=O)n(C)c(=O)n(C)c21,-2,-10.53,11.39,6.07,-0.98,-11.25
S=C(Nc1ccccc1)Nc1nccs1,-6.83,13.46,-3.08,13.95,19.1,1.13
CCC(C)N=C(S)Nc1ccccc1 (configuration not stated),-4.21,6.89,4.84,5.07,5.4,-3.02
Nc1ccc(C(=O)C(=O)c2ccc(N)cc2)cc1,-28.54,-4.51,-16.8,1.88,2.62,25.61
CC(C)NCC1CCc2cc(CO)c([N+](=O)[O-])cc2N1 (configuration not stated) [OXAMNIQUINE],9.47,-13.41,4.95,3.1,2.55,-8.23
CCN(CC)CCNc1c(C)nc(C#N)c(N)[n+]1[O-],6.23,-9.24,11.24,8.95,2.9,-16.29
O=C(O)c1ccccc1-c1ccccc1C(=O)Nc1ccc2oc(=O)c3ccccc3c2c1,4.75,-2.77,-0.87,11.43,17.8,-3.99
CCCc1cc(=O)oc2c3c(c4c(c12)OC(C)(C)C=C4)OC(C)[C@H](C)[C@@H]3O (some centres not stated),12.64,-5.36,11.63,20.98,7.97,-3.22
CC(=O)CC[N+](C)(C)C.[I-],1.22,-9.05,1.86,4.32,4.03,-9.72
NC(CSC1(c2cccc3ccccc23)c2ccccc2-c2ccccc21)C(=O)O (configuration not stated),9.31,-6.6,9.55,13.19,7.56,-2.74
CNc1nc(SC)n(C)c(=O)c1N=O,10.57,-4.07,13.38,9.07,-3.41,-15.4
Sc1ncnc2c1cnn2-c1ccccc1,-0.19,-10.1,15.12,7.13,16.7,30.67
Cc1ccc([N+](=O)[O-])cc1NC(=O)Nc1ccc(S(N)(=O)=O)cc1,2.59,7.91,0,0.38,-0.57,-7.76
Cc1ccc2nc(Cl)cc(=O)n2c1,3.79,-0.85,-11.05,5.29,1.34,9.92
CC(C)n1cnc2c(S)ncnc21,14.01,-16.92,12.98,11.21,2.47,-6.64
c1cc(-n2nnc3cnccc32)ccn1,13.16,-18.41,12.03,-0.91,-1.34,-8.76
NC(CC(=O)Nc1cc(C(F)(F)F)ccc1Cl)=NO,9.76,-1.74,-6.61,22.22,3.79,-11.78
Nc1ccc(/N=N/c2ccccc2)c2ccccc12,1.47,-18.91,11.66,8.12,1.76,-16.64
Cc1ccc(S(=O)(=O)N2CC=C(N)N2)cc1,16.25,-10.87,9.9,8.77,-1.38,-12.82
